# Columns and labels:
# Test in all cases: DAPPL (digital affinity profiling via proximity ligation, sequencing); 10 mM Tris-HCl pH 7.5, 50 mM NaCl, 1 mM DTT, 4% glycerol, room temperature, 30 min; GST-TFs on glutathione beads, 16-mer random dsDNA library, 0.1% formaldehyde crosslink after washing; high values mean tight binding
# Settings in all cases: protein: recombinant; tags: N-terminal GST; dsDNA, one strand shown
# FLI1 = biological target: T1, FLI1 (Homo sapiens, UniProt Q01543 1-452)
# T1 sequence: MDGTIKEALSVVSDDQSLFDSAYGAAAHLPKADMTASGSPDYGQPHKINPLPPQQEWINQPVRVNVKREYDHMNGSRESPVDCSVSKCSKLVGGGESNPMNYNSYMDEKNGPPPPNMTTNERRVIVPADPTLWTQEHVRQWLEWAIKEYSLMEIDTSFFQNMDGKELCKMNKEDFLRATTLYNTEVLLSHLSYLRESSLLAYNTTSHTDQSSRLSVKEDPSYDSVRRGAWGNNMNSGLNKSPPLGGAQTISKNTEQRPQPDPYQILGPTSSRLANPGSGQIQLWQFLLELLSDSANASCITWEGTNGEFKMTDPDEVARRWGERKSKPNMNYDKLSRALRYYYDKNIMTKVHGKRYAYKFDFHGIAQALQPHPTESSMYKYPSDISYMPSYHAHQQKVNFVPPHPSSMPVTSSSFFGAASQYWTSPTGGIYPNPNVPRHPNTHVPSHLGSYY
# In short: (§1)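 A tag-only sample was pooled with DNA-barcoded human transcription factors that had been expressed in yeast as GST fusions and captured on glutathione beads. The pools were incubated for 30 min at room temperature with 200 nmole of a random double-stranded 16-mer DNA library in Tris/NaCl/DTT/glycerol buffer, then washed, crosslinked with 0.1% formaldehyde, proximity-ligated (BsaI/T4 ligase, 1 h, 37 °C), PCR-amplified and sequenced on an Illumina NextSeq500. Binding signal is each hexamer's read frequency for a factor divided by its frequency for the tag-only sample.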
# ELK1 = biological target: T2, ELK1 (Homo sapiens, UniProt P19419 1-428)
# T2 sequence: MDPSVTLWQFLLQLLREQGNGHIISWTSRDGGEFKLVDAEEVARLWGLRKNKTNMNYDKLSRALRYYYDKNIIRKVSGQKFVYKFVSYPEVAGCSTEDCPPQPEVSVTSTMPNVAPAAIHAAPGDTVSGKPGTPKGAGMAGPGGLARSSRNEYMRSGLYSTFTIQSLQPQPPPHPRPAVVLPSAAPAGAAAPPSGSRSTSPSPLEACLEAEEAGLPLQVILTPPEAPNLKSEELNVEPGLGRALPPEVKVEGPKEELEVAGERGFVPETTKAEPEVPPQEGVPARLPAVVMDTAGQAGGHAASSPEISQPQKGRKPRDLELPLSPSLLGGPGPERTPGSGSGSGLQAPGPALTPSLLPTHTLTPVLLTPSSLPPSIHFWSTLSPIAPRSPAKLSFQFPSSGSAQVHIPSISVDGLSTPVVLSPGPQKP
# In short: as §1
# GABPA = biological target: T3, GABPA (Homo sapiens, UniProt Q06546 1-454)
# T3 sequence: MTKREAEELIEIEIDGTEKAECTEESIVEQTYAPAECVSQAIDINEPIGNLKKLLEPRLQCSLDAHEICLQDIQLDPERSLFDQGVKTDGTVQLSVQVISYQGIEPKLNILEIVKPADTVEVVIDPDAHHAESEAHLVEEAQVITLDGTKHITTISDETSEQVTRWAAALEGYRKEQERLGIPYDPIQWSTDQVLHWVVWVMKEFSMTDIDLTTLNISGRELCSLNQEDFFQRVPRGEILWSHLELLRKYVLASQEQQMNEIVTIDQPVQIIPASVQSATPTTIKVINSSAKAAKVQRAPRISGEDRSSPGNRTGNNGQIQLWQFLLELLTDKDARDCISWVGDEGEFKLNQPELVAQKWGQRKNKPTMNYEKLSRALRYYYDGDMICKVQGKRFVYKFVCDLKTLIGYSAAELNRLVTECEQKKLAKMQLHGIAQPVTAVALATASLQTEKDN
# In short: as §1
# ERG = biological target: T4, ERG (Homo sapiens, UniProt P11308 1-479)
# T4 sequence: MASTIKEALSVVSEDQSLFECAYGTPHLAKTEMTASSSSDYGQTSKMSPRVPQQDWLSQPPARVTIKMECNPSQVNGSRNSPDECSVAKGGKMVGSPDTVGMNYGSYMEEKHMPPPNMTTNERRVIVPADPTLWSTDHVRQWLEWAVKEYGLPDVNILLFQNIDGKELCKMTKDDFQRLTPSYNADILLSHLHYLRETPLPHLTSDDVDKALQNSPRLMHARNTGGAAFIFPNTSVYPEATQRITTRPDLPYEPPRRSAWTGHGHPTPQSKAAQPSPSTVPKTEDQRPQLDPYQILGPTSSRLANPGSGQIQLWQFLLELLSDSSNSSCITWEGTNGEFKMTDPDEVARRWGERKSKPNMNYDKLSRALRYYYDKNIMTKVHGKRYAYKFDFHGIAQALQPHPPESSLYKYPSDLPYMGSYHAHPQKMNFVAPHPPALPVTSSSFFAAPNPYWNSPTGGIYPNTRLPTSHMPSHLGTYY
# In short: as §1
# ELF1 = ELF1 (Homo sapiens, UniProt P32519 1-619)
# In short: as §1
# EHF = biological target: T5, EHF (Homo sapiens, UniProt Q9NZC4 1-300)
# T5 sequence: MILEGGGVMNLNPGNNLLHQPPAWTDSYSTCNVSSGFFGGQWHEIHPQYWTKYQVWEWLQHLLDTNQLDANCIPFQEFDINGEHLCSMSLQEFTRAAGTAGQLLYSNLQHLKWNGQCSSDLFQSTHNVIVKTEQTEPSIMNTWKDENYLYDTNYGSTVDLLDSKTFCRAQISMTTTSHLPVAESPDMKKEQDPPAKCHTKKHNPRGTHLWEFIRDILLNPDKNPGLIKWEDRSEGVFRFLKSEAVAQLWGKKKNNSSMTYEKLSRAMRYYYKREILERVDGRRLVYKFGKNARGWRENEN
# In short: as §1
# SPI1 = SPI1 (Homo sapiens, UniProt P17947 1-270)
# In short: as §1
# SPIB = SPIB (Homo sapiens, UniProt Q01892 1-262)
# In short: as §1
# ELK3 = biological target: T6, ELK3 (Homo sapiens, UniProt P41970 1-407)
# T6 sequence: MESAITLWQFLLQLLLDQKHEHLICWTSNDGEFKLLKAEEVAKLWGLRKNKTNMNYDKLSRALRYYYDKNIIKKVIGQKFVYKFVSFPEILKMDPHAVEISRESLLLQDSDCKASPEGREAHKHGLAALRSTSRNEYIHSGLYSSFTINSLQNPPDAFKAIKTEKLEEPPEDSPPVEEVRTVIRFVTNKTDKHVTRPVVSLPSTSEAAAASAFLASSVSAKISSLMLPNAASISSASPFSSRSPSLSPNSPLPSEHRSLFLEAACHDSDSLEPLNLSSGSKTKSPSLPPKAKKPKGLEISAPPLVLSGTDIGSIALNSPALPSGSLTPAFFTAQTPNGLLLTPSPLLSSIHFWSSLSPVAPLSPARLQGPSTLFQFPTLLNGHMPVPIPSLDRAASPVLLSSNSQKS
# In short: as §1
# Sequence of SPIB (Q01892 whole entry): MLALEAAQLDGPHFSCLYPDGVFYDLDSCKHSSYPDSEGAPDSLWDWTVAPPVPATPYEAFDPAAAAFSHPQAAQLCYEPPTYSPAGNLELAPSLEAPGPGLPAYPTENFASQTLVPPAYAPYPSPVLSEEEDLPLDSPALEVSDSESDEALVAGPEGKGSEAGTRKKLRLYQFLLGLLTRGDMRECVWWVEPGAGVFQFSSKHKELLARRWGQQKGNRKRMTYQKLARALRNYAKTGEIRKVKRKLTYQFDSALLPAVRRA
# Sequence of ELF1 (P32519 whole entry): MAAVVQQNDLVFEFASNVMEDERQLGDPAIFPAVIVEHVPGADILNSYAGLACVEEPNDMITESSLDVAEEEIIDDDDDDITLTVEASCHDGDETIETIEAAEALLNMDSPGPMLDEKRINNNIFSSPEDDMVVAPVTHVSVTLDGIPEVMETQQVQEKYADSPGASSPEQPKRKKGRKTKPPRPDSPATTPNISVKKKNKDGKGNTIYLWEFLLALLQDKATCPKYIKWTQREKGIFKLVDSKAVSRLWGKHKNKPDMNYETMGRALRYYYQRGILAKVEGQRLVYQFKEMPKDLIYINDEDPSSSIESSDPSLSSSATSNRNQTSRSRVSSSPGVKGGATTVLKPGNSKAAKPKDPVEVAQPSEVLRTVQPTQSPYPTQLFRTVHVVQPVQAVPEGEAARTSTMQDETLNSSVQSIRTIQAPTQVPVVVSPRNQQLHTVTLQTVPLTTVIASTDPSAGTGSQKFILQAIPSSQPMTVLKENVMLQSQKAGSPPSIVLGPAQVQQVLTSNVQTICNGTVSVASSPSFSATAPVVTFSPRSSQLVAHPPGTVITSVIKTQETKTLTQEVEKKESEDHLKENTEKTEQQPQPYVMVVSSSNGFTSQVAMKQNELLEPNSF
sequence,measurement,setting,value
TGCGAA,binding signal,FLI1,"1.21 fold enrichment (6-mer frequency, TF over GST control)"
same,binding signal,ELK1,"1.2 fold enrichment (6-mer frequency, TF over GST control)"
same,binding signal,GABPA,"1.07 fold enrichment (6-mer frequency, TF over GST control)"
same,binding signal,ERG,"1.16 fold enrichment (6-mer frequency, TF over GST control)"
same,binding signal,ELF1,"1.23 fold enrichment (6-mer frequency, TF over GST control)"
same,binding signal,EHF,"1.18 fold enrichment (6-mer frequency, TF over GST control)"
same,binding signal,SPI1,"1.26 fold enrichment (6-mer frequency, TF over GST control)"
same,binding signal,SPIB,"1.22 fold enrichment (6-mer frequency, TF over GST control)"
same,binding signal,ELK3,"1.07 fold enrichment (6-mer frequency, TF over GST control)"
